This is part of a sample that, as a whole, favours compounds with a hit. Of some 83,000 tested, about 20% had one in any assay.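 Treatment: one concentration, 48 hours, 96-well format. Scoring: percent growth, with anything below 10 considered active.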 Active and inactive are the calls of the source.
Experiments:
Assay in all cases: NCI-60 one-dose screen, 48 h (100 = growth as untreated, 0 = no growth, -100 = all killed)
Details in all cases: 10 µM unless noted
RPMI-8226 leukemia = tested on: RPMI-8226 leukemia
OVCAR-8 ovarian = tested on: OVCAR-8 ovarian
OVCAR-5 ovarian = tested on: OVCAR-5 ovarian
OVCAR-4 ovarian = tested on: OVCAR-4 ovarian
SK-OV-3 ovarian = tested on: SK-OV-3 ovarian
IGROV1 ovarian = tested on: IGROV1 ovarian
OVCAR-3 ovarian = tested on: OVCAR-3 ovarian
HS 578T breast = tested on: HS 578T breast
NCI/ADR-RES ovarian = tested on: NCI/ADR-RES ovarian
T-47D breast = tested on: T-47D breast

Measured: growth

COc1cc(C2NC(c3ccc(Cl)cc3)C(C)/C(=N/NC(N)=S)C2C)cc(OC)c1OC (stereo not given)
inactive: RPMI-8226 leukemia 74.2% | OVCAR-8 ovarian 87.3% | OVCAR-5 ovarian 98% | OVCAR-4 ovarian 87% | SK-OV-3 ovarian 101% | IGROV1 ovarian 89.7% | OVCAR-3 ovarian 98.6% | HS 578T breast 98.1% | NCI/ADR-RES ovarian 94.1% | T-47D breast 82.7%

O=C(O)c1ccc(NC(=O)c2cccc(Nc3ccnc(C(F)(F)F)c3)c2)cc1
inactive: RPMI-8226 leukemia 98.3% | OVCAR-8 ovarian 98.9% | OVCAR-5 ovarian 103% | OVCAR-4 ovarian 98.1% | SK-OV-3 ovarian 105% | IGROV1 ovarian 106% | OVCAR-3 ovarian 104% | HS 578T breast 98.3% | NCI/ADR-RES ovarian 107% | T-47D breast 94.3%

Cc1cc2c(cc1C)Nc1sc(NC(=O)CN3CCN(C)CC3)nc1C(=O)N2
inactive: RPMI-8226 leukemia 105% | OVCAR-8 ovarian 103% | OVCAR-5 ovarian 105% | OVCAR-4 ovarian 108% | SK-OV-3 ovarian 99.6% | IGROV1 ovarian 112% | OVCAR-3 ovarian 112% | HS 578T breast 106% | NCI/ADR-RES ovarian 103% | T-47D breast 94.1%

COc1ccc2c3c(c(OCCCN(C)C)nc2c1)-c1ccc(Cl)cc1C3=O
inactive: SK-OV-3 ovarian 55.5% | IGROV1 ovarian 30.8% | HS 578T breast 68.7% | T-47D breast 72.7%
active: RPMI-8226 leukemia -17.3% | OVCAR-8 ovarian -38.6% | OVCAR-5 ovarian -43.3% | OVCAR-4 ovarian -8.75% | OVCAR-3 ovarian -46.4% | NCI/ADR-RES ovarian 7.12%

O=C(C(Br)Br)C(Br)C(Br)c1ccccc1 (stereo not given)
active: OVCAR-3 ovarian 1.96%
inactive: RPMI-8226 leukemia 78.1% | OVCAR-8 ovarian 88% | OVCAR-5 ovarian 108% | OVCAR-4 ovarian 43.1% | SK-OV-3 ovarian 116% | IGROV1 ovarian 84.3% | HS 578T breast 104% | NCI/ADR-RES ovarian 94.5% | T-47D breast 49.7%

Cc1[nH]n(C(N)=S)c(=O)c1N=Nc1ccc(F)c(Cl)c1
inactive: RPMI-8226 leukemia 78.2% | OVCAR-8 ovarian 91.2% | OVCAR-5 ovarian 102% | OVCAR-4 ovarian 94.9% | SK-OV-3 ovarian 280% | IGROV1 ovarian 102% | OVCAR-3 ovarian 88.3% | HS 578T breast 127% | NCI/ADR-RES ovarian 117% | T-47D breast 249%

COc1cc2c(cc1OCCCCCn1c(-c3ccc(OCc4ccccc4)cc3)nc3cc(N4CCOCC4)ccc31)N=C[C@@H]1CCCN1C2=O
active: OVCAR-5 ovarian 9.51% | IGROV1 ovarian -58.7% | OVCAR-3 ovarian 4.07%
inactive: RPMI-8226 leukemia 19.4% | OVCAR-8 ovarian 21.2% | OVCAR-4 ovarian 21.4% | SK-OV-3 ovarian 35.3% | HS 578T breast 12.4% | NCI/ADR-RES ovarian 23.8% | T-47D breast 19%

CCOC(=O)c1c(NC(=O)C2CCCCC2C(=O)O)sc2c1CCCC2 (stereo not given)
inactive: RPMI-8226 leukemia 105% | OVCAR-8 ovarian 96.7% | OVCAR-5 ovarian 106% | OVCAR-4 ovarian 100% | SK-OV-3 ovarian 97.9% | IGROV1 ovarian 105% | OVCAR-3 ovarian 106% | HS 578T breast 103% | NCI/ADR-RES ovarian 106% | T-47D breast 103%

COc1ccc(-c2nnc(COc3ccc(NC(=O)Nc4cc(C(F)(F)F)cc(C(F)(F)F)c4)cc3F)o2)cc1
active: RPMI-8226 leukemia -25.8% | OVCAR-3 ovarian 2.67%
inactive: OVCAR-8 ovarian 11.4% | OVCAR-5 ovarian 29% | OVCAR-4 ovarian 19.2% | SK-OV-3 ovarian 18.4% | IGROV1 ovarian 44.4% | HS 578T breast 16.8% | NCI/ADR-RES ovarian 10.6% | T-47D breast 20.4%

CCOc1nc(-c2ccccc2)cc2c(O)c(-c3nnco3)[nH]c(=O)c12
active: T-47D breast 2.73%
inactive: RPMI-8226 leukemia 48.3% | OVCAR-8 ovarian 30.6% | OVCAR-5 ovarian 101% | OVCAR-4 ovarian 51.5% | SK-OV-3 ovarian 59.3% | IGROV1 ovarian 36.7% | OVCAR-3 ovarian 27.8% | HS 578T breast 68% | NCI/ADR-RES ovarian 25.5%

CCCC[N+](CCCC)=c1ccc2nc3c(C)cc(N(CC)CC)cc3sc-2c1
inactive: OVCAR-4 ovarian 22.9% | IGROV1 ovarian 43.2%
active: RPMI-8226 leukemia -48.2% | OVCAR-8 ovarian 5.84% | OVCAR-5 ovarian 4.55% | SK-OV-3 ovarian -8.75% | OVCAR-3 ovarian -23.3% | HS 578T breast 6.6% | NCI/ADR-RES ovarian -11.9% | T-47D breast -23.3%

O=C(C(=O)N1CCCCC1)c1ccc(OC2OC(CO)C(O)C(O)C2O)cc1 (stereo not given)
inactive: RPMI-8226 leukemia 103% | OVCAR-8 ovarian 95.9% | OVCAR-5 ovarian 113% | OVCAR-4 ovarian 108% | SK-OV-3 ovarian 105% | IGROV1 ovarian 86.7% | OVCAR-3 ovarian 107% | HS 578T breast 110% | NCI/ADR-RES ovarian 103% | T-47D breast 99.6%

O=C1OC(c2ccc(-c3ccccc3)cc2)=C/C1=C/c1cccs1
inactive: RPMI-8226 leukemia 138% | OVCAR-8 ovarian 78.9% | OVCAR-5 ovarian 98.5% | OVCAR-4 ovarian 65.5% | SK-OV-3 ovarian 128% | IGROV1 ovarian 93% | OVCAR-3 ovarian 89.2% | HS 578T breast 98.4% | NCI/ADR-RES ovarian 86.5% | T-47D breast 33.6%

COc1ccc(-c2csc(NC(=O)c3cc(OC)c(OC)c(OC)c3)n2)cc1
inactive: RPMI-8226 leukemia 92.7% | OVCAR-8 ovarian 97.2% | OVCAR-5 ovarian 103% | OVCAR-4 ovarian 96.8% | SK-OV-3 ovarian 101% | IGROV1 ovarian 100% | OVCAR-3 ovarian 105% | HS 578T breast 96.4% | NCI/ADR-RES ovarian 115% | T-47D breast 94.8%

CN1CCN(CC(=O)Nc2nc3c(s2)Nc2cc(Cl)c(Cl)cc2NC3=O)CC1
inactive: RPMI-8226 leukemia 108% | OVCAR-8 ovarian 99.3% | OVCAR-5 ovarian 113% | OVCAR-4 ovarian 116% | SK-OV-3 ovarian 99% | IGROV1 ovarian 110% | OVCAR-3 ovarian 115% | HS 578T breast 107% | NCI/ADR-RES ovarian 109% | T-47D breast 98.1%

COc1ccc(-c2cc(C(=O)Nc3nc4cc(C)c(C)cc4s3)nc3cc(-c4ccccc4)nn23)cc1OC
inactive: RPMI-8226 leukemia 88% | OVCAR-8 ovarian 110% | OVCAR-5 ovarian 111% | OVCAR-4 ovarian 106% | SK-OV-3 ovarian 105% | IGROV1 ovarian 122% | OVCAR-3 ovarian 138% | HS 578T breast 111% | NCI/ADR-RES ovarian 102% | T-47D breast 103%

C[N+]1(CCc2ccccc2)CCC(CCC2CC[N+](C)(CCc3ccccc3)CC2)CC1 (stereo not given)
inactive: RPMI-8226 leukemia 126% | OVCAR-8 ovarian 97% | OVCAR-5 ovarian 104% | OVCAR-4 ovarian 103% | SK-OV-3 ovarian 107% | IGROV1 ovarian 105% | OVCAR-3 ovarian 107% | HS 578T breast 103% | NCI/ADR-RES ovarian 105% | T-47D breast 102%

Cc1cc(C(C)(C)c2cc(C)c(O)c(CN(C)C)c2)cc(CN(C)C)c1O
inactive: RPMI-8226 leukemia 84.1% | OVCAR-8 ovarian 89.4% | OVCAR-5 ovarian 102% | OVCAR-4 ovarian 99.1% | SK-OV-3 ovarian 104% | IGROV1 ovarian 78.9% | OVCAR-3 ovarian 85.7% | HS 578T breast 76.1% | NCI/ADR-RES ovarian 95.7% | T-47D breast 107%

COC1=CC(c2ccc[nH]2)=N/C1=C\c1[nH]c(C)c(C(=O)CCC(=O)Oc2ccc3c(c2)CCC2C3CC[C@]3(C)C(=O)CC[C@@H]23)c1C (stereo not given in full)
inactive: RPMI-8226 leukemia 68.3% | OVCAR-8 ovarian 80.8% | OVCAR-5 ovarian 55.6% | OVCAR-4 ovarian 67.7% | SK-OV-3 ovarian 85.5% | IGROV1 ovarian 79.5% | OVCAR-3 ovarian 89.1% | HS 578T breast 69.8% | NCI/ADR-RES ovarian 82.3% | T-47D breast 79.2%

O=C(COC(=O)[C@H](C[Se][Se]C[C@H](NC(=O)c1ccc(Br)cc1F)C(=O)OCC(=O)c1ccc(F)cc1)NC(=O)c1ccc(Br)cc1F)c1ccc(F)cc1
active: RPMI-8226 leukemia -44.3% | OVCAR-8 ovarian -100% | OVCAR-5 ovarian -68.7% | OVCAR-4 ovarian -95.7% | SK-OV-3 ovarian -81% | IGROV1 ovarian -100% | OVCAR-3 ovarian -100% | HS 578T breast -16% | NCI/ADR-RES ovarian -82.8% | T-47D breast -67%

CC(=O)Oc1ccc(C2OC(c3ccc4ccccc4c3OC(C)=O)=NN2C(C)=O)c(OC(C)=O)c1 (stereo not given)
active: OVCAR-8 ovarian 8.13%
inactive: RPMI-8226 leukemia 21.2% | OVCAR-5 ovarian 63.2% | OVCAR-4 ovarian 32.2% | SK-OV-3 ovarian 27.6% | IGROV1 ovarian 20.3% | OVCAR-3 ovarian 18.7% | HS 578T breast 59.7% | NCI/ADR-RES ovarian 11.1% | T-47D breast 25%

O=C1CCCN1C1CCN(Cc2cc3ccccc3[nH]c2=O)c2ccccc21 (stereo not given)
inactive: OVCAR-8 ovarian 101% | OVCAR-5 ovarian 91.3% | OVCAR-4 ovarian 82.6% | SK-OV-3 ovarian 93.8% | IGROV1 ovarian 90% | OVCAR-3 ovarian 98.8% | HS 578T breast 98% | NCI/ADR-RES ovarian 97.4% | T-47D breast 60.1%
active: RPMI-8226 leukemia 3.19%

COc1cc(OC)c2cc(C(=O)O)c(=O)oc2c1
inactive: RPMI-8226 leukemia 43% | OVCAR-8 ovarian 94.4% | OVCAR-5 ovarian 106% | OVCAR-4 ovarian 130% | SK-OV-3 ovarian 99.9% | IGROV1 ovarian 55.2% | OVCAR-3 ovarian 102% | HS 578T breast 134% | NCI/ADR-RES ovarian 112% | T-47D breast 99.4%

c1csc([C@@H]2C[C@@H]3Cc4ccc5ccccc5c4N2O3)c1
inactive: RPMI-8226 leukemia 95.5% | OVCAR-8 ovarian 96.9% | OVCAR-5 ovarian 89.9% | OVCAR-4 ovarian 87.7% | SK-OV-3 ovarian 102% | IGROV1 ovarian 105% | OVCAR-3 ovarian 102% | HS 578T breast 101% | NCI/ADR-RES ovarian 97.7% | T-47D breast 98.8%

Nc1ccc2c3c(cccc13)-c1ccccc1-2
inactive: RPMI-8226 leukemia 33.9% | OVCAR-8 ovarian 99.1% | OVCAR-5 ovarian 99.8% | OVCAR-4 ovarian 86.1% | SK-OV-3 ovarian 99.6% | IGROV1 ovarian 84% | OVCAR-3 ovarian 88.4% | HS 578T breast 89.2% | NCI/ADR-RES ovarian 95.2% | T-47D breast 92.3%

O=c1[nH]c(Cl)nc2c1cnn2-c1ccccc1
inactive: RPMI-8226 leukemia 51.7% | OVCAR-8 ovarian 106% | OVCAR-5 ovarian 97.2% | OVCAR-4 ovarian 82.6% | SK-OV-3 ovarian 110% | IGROV1 ovarian 108% | OVCAR-3 ovarian 93.4% | HS 578T breast 93.4% | NCI/ADR-RES ovarian 96.3% | T-47D breast 98.4%
